# Columns and labels:
# Test in all cases: universal protein binding microarray (PBM); transcription factors of Arabidopsis thaliana; high values mean tight binding
# [1] = biological target: T1, GST-ANAC092(1-176) (Arabidopsis thaliana, UniProt Q9FKA0 1-176); conditions: protein: recombinant; tags: GST; chain copies: 2; dsDNA, one strand shown
# T1 sequence: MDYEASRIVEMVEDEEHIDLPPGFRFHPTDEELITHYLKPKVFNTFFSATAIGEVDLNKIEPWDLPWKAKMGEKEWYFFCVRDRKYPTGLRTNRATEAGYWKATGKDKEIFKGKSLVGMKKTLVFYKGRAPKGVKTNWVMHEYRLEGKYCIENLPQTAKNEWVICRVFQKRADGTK
# In short: (§1)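 GST-tagged proteins (NAC-domain, full-length or DNA-binding-domain) were induced in cells, with zinc acetate supplied for zinc-finger proteins, then purified on glutathione–Sepharose 4B. Each was tested in duplicate at 200 to 500 nM final on custom all-10-mer Agilent 4 × 180K arrays rendered double-stranded by primer extension. The binding value is the normalised enrichment score (E-score) across gapped and ungapped 8-mers.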
# [2] = biological target: GST-NTL6(1-168) (Arabidopsis thaliana, UniProt Q9SCK6 1-168); conditions: protein: recombinant; tags: GST; chain copies: 2; dsDNA, one strand shown
# GST-NTL6(1-168), sequence (Q9SCK6 1-168): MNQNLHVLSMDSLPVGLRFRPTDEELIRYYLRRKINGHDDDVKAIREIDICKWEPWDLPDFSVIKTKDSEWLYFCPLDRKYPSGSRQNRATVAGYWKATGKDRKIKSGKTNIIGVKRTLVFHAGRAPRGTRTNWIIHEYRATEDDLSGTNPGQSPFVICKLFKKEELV
# In short: as §1
# [3] = biological target: T2, GST-ANAC019 NAC domain (Arabidopsis thaliana, UniProt Q9C932 14-162); conditions: protein: recombinant; tags: GST; chain copies: 2; dsDNA, one strand shown
# T2 sequence: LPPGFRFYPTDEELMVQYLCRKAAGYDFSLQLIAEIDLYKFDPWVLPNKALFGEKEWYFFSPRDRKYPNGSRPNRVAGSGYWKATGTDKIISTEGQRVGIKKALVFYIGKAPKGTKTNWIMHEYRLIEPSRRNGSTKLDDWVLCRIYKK
# In short: as §1
# [4] = biological target: T3, GST-ANAC055(1-171) (Arabidopsis thaliana, UniProt Q9LDY8 1-171); conditions: protein: recombinant; tags: GST; chain copies: 2; dsDNA, one strand shown
# T3 sequence: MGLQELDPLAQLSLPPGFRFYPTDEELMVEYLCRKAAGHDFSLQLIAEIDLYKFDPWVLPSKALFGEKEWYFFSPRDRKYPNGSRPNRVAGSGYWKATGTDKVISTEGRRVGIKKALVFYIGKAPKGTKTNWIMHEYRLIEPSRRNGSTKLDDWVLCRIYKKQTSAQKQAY
# In short: as §1
# [5] = biological target: T4, GST-ATAF1 NAC domain (Arabidopsis thaliana, UniProt Q39013 7-158); conditions: protein: recombinant; tags: GST; chain copies: 2; dsDNA, one strand shown
# T4 sequence: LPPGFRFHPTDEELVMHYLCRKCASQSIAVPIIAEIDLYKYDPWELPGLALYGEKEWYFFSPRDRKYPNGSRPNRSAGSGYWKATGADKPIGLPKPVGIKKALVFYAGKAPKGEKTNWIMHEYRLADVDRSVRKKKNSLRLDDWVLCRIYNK
# In short: as §1
# [6] = biological target: T5, GST-ANAC092(1-285) full length (Arabidopsis thaliana, UniProt Q9FKA0 1-285); conditions: protein: recombinant; tags: GST; chain copies: 2; dsDNA, one strand shown
# T5 sequence: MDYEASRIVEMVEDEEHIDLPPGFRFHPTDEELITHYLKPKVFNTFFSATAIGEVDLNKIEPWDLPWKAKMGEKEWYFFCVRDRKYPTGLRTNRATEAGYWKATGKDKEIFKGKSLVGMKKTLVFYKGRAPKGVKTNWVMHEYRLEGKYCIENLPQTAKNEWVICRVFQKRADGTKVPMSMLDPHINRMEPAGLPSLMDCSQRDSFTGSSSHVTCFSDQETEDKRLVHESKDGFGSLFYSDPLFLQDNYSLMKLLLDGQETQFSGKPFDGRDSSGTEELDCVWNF
# In short: as §1
# [7] = biological target: T6, GST-NAP(1-166) (Arabidopsis thaliana, UniProt O49255 1-166); conditions: protein: recombinant; tags: GST; chain copies: 2; dsDNA, one strand shown
# T6 sequence: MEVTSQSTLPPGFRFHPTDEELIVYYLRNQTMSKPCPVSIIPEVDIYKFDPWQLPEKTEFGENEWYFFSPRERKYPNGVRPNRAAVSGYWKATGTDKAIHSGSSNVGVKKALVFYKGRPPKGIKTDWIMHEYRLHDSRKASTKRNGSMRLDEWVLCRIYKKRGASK
# In short: as §1
# [8] = biological target: T7, GST-NST2(1-184) (Arabidopsis thaliana, UniProt Q9M274 1-184); conditions: protein: recombinant; tags: GST; chain copies: 2; dsDNA, one strand shown
# T7 sequence: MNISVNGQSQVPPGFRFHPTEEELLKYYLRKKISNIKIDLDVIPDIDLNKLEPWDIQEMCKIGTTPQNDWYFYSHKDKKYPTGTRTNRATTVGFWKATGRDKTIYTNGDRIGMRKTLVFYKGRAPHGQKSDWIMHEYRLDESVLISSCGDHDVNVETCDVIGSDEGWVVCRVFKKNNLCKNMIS
# In short: as §1
# [9] = biological target: T8, GST-NTL8 NAC domain (Arabidopsis thaliana, UniProt Q9XIN7 14-156); conditions: protein: recombinant; tags: GST; chain copies: 2; dsDNA, one strand shown
# T8 sequence: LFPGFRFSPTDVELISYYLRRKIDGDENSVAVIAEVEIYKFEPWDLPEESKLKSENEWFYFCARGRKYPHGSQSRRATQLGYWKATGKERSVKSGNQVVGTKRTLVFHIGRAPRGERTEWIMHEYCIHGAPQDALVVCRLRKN
# In short: as §1
# [10] = biological target: T9, GST-SND1(1-203) (Arabidopsis thaliana, UniProt Q9LPI7 1-203); conditions: protein: recombinant; tags: GST; chain copies: 2; dsDNA, one strand shown
# T9 sequence: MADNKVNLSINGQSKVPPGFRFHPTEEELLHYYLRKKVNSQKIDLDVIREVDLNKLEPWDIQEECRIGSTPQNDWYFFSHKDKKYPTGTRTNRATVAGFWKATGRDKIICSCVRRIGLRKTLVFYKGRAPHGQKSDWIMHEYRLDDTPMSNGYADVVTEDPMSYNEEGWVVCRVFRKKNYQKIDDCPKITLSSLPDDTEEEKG
# In short: as §1
# [11] = biological target: T10, GST-VND3 NAC domain (Arabidopsis thaliana, UniProt Q9FH59 12-162); conditions: protein: recombinant; tags: GST; chain copies: 2; dsDNA, one strand shown
# T10 sequence: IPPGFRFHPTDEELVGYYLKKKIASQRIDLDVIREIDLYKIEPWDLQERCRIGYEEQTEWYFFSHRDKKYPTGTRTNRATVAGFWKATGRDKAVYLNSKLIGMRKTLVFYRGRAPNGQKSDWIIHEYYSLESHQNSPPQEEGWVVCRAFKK
# In short: as §1
# [12] = biological target: T11, GST-VND7 NAC domain (Arabidopsis thaliana, UniProt Q9C8W9 9-158); conditions: protein: recombinant; tags: GST; chain copies: 2; dsDNA, one strand shown
# T11 sequence: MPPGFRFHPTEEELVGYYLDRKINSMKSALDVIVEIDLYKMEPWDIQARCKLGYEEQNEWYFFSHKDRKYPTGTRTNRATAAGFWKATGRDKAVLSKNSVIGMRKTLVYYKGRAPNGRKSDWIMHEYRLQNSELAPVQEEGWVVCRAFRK
# In short: as §1
# [13] = biological target: GST-WRKY1(266-371) (Arabidopsis thaliana, UniProt Q9SI37 266-371); conditions: protein: recombinant; tags: GST; dsDNA, one strand shown
# GST-WRKY1(266-371), sequence (Q9SI37 266-371): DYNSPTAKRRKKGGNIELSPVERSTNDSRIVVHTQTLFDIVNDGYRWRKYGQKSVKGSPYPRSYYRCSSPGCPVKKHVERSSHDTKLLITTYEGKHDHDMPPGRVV
# In short: as §1
Sequence,binding signal [1] [E-score],binding signal [2] [E-score],binding signal [3] [E-score],binding signal [4] [E-score],binding signal [5] [E-score],binding signal [6] [E-score],binding signal [7] [E-score],binding signal [8] [E-score],binding signal [9] [E-score],binding signal [10] [E-score],binding signal [11] [E-score],binding signal [12] [E-score],binding signal [13] [E-score]
CACGCAAG,0.481,0.0685,0.413,0.354,0.268,0.484,0.348,0.358,0.155,0.404,0.415,0.367,0.0865
GACGTAAC,0.354,0.088,0.355,0.369,0.268,0.4,0.409,0.24,0.204,0.392,0.367,0.296,0.152
ATGCGTAC,0.362,0.0817,0.191,0.17,0.229,0.414,0.237,0.192,–,0.292,0.235,0.21,0.0545
ACGTCAAA,0.333,0.0817,0.262,0.245,0.176,0.372,0.194,0.261,–,0.361,0.252,0.25,0.421
CTTACCCC,0.192,0.322,0.132,0.191,0.0855,0.179,0.096,0.175,0.405,0.198,0.101,0.149,0.0524
ACGTAAAG,0.402,0.0957,0.367,0.317,0.301,0.421,0.255,0.319,0.0757,0.41,0.359,0.283,0.103

# — publication PMC4081100, “A DNA-binding-site landscape and regulatory network analysis for NAC transcription factors in Arabidopsis thaliana”
